Hits are enriched below; roughly 1.2% of the tested compounds scored in any of these assays.
SSB-PriA inh = K. pneumoniae PriA-SSBct interaction inhibition. AlphaScreen SSBct-PriA binding, biotinylated peptide. inhibition, % at 33 µM. actives 0.6% (n = 430,000). AID 1272365; in the data active = inhibition mostly above about 37%, no sharp cut-off; inactive = mostly below about 20%;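 also: plate controls were negative control peptide for no effect and reference peptide for full effect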
Mtb UGM inh = blocks M. tuberculosis UGM enzyme; inhibition, % at 10 µM; actives 0.06% (n = 320,000); P9WIQ1; purified UGM, fluorescence polarization probe displacement; AID 504406; in the data active = inhibition above about 10%, passing the limit was not always enough
Target sequence (P9WIQ1 whole entry, looked up): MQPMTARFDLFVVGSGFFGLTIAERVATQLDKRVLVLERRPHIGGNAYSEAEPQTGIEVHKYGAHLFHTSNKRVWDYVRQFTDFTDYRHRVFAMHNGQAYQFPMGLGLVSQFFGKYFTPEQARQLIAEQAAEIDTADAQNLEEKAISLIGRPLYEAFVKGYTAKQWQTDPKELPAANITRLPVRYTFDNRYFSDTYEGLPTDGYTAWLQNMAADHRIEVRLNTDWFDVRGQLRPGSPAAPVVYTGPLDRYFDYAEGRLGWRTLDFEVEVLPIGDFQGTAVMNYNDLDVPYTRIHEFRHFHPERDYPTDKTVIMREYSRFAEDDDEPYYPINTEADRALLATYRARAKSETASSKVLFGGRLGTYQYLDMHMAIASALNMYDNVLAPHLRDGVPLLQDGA
Rv3671c protease = inhibitors of M. tuberculosis serine protease Rv3671c; P9WHR9; inhibition, % at 5.96 µM; actives 0.048% (n = 320,000); AID 2606; in the data active = inhibition above about 38%;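 also: extracellular domain of Rv3671c used as enzyme; 0% = enzyme with DMSO and 100% = no enzyme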
FadD28 binding = M. tuberculosis FadD28 bisubstrate binding inhibition. inhibition, % at 12.5 µM. FadD28 bisubstrate probe binding, fluorescence polarization. actives 0.22% (n = 360,000); in the data active = inhibition above about 8.5%, passing the limit was not always enough
PrPC TRFRET = cell surface PrPC inhibition, primary TR-FRET screen; TR-FRET read-out; AID 720596; inhibition, % at 13.8 µM; actives 0.43% (n = 370,000); in the data active = inhibition above about 24%; also: 0% = median of the test wells and 100% = reference compound wells
PrP 5UTR inh = suppresses PrP 5' UTR mRNA reporter expression; inhibition, % (test concentration not listed); actives 0.35% (n = 340,000); cell-based PrP 5' UTR mRNA reporter, plate reader; in the data active = inhibition above about 52%; also: 0 = median of the neutral control wells
An asterisk follows results filed as active; ? = inconclusive; / = not tested or not shown; ! = a repeat was not active.

SMILES	SSB-PriA inh	Mtb UGM inh	Rv3671c protease	FadD28 binding	PrPC TRFRET	PrP 5UTR inh
CCOc1ccc(NC(=O)C2C(C(=O)O)C3(Cl)C(Cl)=C(Cl)C2(Cl)C3(Cl)Cl)cc1 (centres undefined)	3	2	-1	21*	6	-27
COCCN=c1scc(-c2cc(OC)ccc2OC)n1N=Cc1c[nH]c2ccccc12	66*	/	/	/	/	/
C#CCSc1nnnn1-c1ccc(Br)c(C)c1	83*	-3	4	-1	0	-22
CCOc1ccc(/C=C2\SC(=S)N(C(C(=O)O)c3ccccc3)C2=O)cc1OC (centres undefined)	-2	0	-13	2	14	-16
O=S(=O)(c1ccc(Cl)cc1)N1CCC(c2nc(-c3cccs3)no2)CC1	-11	/	/	/	/	/
Cc1ccc2nc(N3CCN(CCO)CC3)nc(-c3ccccc3)c2c1	38*!	-2	-3	1	-17	-9
O=C1COc2ccc(Br)cc2CN1Cc1ccccc1C(F)(F)F	-15	/	/	/	/	/
Cc1ccc(S(=O)(=O)Nc2ccc3c(c2)N(CCC(C)C)C(=O)C(C)(C)CO3)c(C)c1	-7	/	/	/	/	/
CCOc1ccccc1C=NNC(=O)C[n+]1ccccc1	10	/	/	/	/	/
COc1cc(/C=C2\SC(=O)N(Cc3ccc(F)cc3)C2=O)cc([N+](=O)[O-])c1O	13	/	/	6	5	4
CCCN1CCCc2cc(CCNS(=O)(=O)c3ccc(CC)s3)ccc21	60*	/	/	/	/	/
CCc1ccc2nc(N(CCCN(C)C)C(=O)c3ccc(C(=O)c4ccccc4)cc3)sc2c1	47*!	-1	-3	-7	-20	-5
CCOC(=O)c1c(NS(=O)(=O)c2ccc(Br)cc2)sc2c1CCC2	1	0	5	12*	11	-2
S=c1[nH]nc(-c2ccccn2)n1N=Cc1cccs1	58*	/	/	/	/	/
O=[N+]([O-])c1cc(Cl)ccc1Sc1cccc2cccnc12	28	-1	-5	1	-1	-26
Cc1ccc(C(N)=NOC(=O)N2CCOCC2)cc1	7	/	/	/	/	/
CCCSC1=N/C(=C\C=C\c2ccco2)C(=O)S1	3	-2	7	15*	2	-10
COc1cccc(C(=O)OCC(=O)NCc2ccc3c(c2)OCO3)c1OC	-10	10*	0	-2	-1	-4
O=C(CNCc1ccncc1)Nc1cc(S(=O)(=O)N2CCCCC2)ccc1Cl	-12	-1	8	-1	5	-17
Cc1ccnc(NC(=O)CCCOc2cc(=O)n(C)c3ccccc23)c1	-9	-1	3	-2	39*	-20
C=CCn1ccc(=NC=C(C#N)C#N)c2ccccc21	-2	36*	2	-1	-4	-7
CCOC(=O)[C@]12Cc3cc(C)ccc3[C@H]1N(C1CCCCC1)C(=O)c1cc(OC)ccc12	/	/	/	/	38*	/
CCOC(=O)c1c(-c2ccccc2Cl)csc1NC(=O)CSC(=S)N(CC)CC	-7	/	/	/	/	/
Cc1cc(Cl)cc2sc(Cl)nc12	-11	/	/	/	/	/
c1ccc(-c2nc3ccc(Cc4ccc5nc(-c6ccccn6)[nH]c5c4)cc3[nH]2)nc1	88*	/	/	/	/	/
SMILES	SSB-PriA inh	Mtb UGM inh	Rv3671c protease	FadD28 binding	PrPC TRFRET	PrP 5UTR inh
COc1ccc(C(CNC(=O)Cc2cc(OC)c(OC)c(OC)c2)N2CCCC2)cc1 (centres undefined)	4	0	-10	0	-5	-25
CN(C)c1ccc(/C=C/c2cc[n+](C)c3ccccc23)cc1	19	/	/	-4	-124	10
Clc1ccc(NNc2ccnc3cc(Cl)ccc23)cc1	76*	2	0	-4	1	-28
COC(=O)C1=CN(c2ccc(OC)cc2)C=C(C(=O)OC)C1c1ccc(C)c([N+](=O)[O-])c1	-8	-1	-4	-1	-4	-16
CCOc1ccc(C(=S)N2CCCC2)cc1OCC	-6	2	2	0	-4	-27
O=c1c(CO)cc(CO)cc(CO)c1O	-15	2	-4	0	-8	-14
Oc1ccc(CNc2ccccc2Br)c2cccnc12	-1	/	/	/	-5	/
Cc1cccc(N=NC(=S)NNc2cccc(C)c2)c1	52*	/	/	-3	0	-69
CCC1=NN2C(=N)/C(=C\c3ccc(SCc4ccco4)o3)C(=O)N=C2S1	6	-4	-115	11*	1	-6
C=CCc1c(C)nc2c(-c3ccccc3)cnn2c1NCCc1ccc(OC)c(OC)c1	36*	/	/	/	/	/
COc1ccc2nc(NC(=O)c3ccccc3)sc2c1	-4	/	/	/	/	/
CCOC(=O)COc1cccc2c(=O)n(CC(=O)NCc3ccccc3)ccc12	-6	-2	5	0	-3	53
O=[N+]([O-])c1ccccc1Nc1nc(-c2ccccn2)cs1	80*	/	/	/	/	/
CC(C)N1C(=O)/C(=C/C=C/c2ccco2)C(=O)N(Cc2ccco2)C1=O	0	-2	-31	-1	-5	-32
COc1cccc(Nc2nc(Nc3cccc(C(C)=O)c3)nc(N3CCCC3)n2)c1	12	/	/	/	/	/
O=C(O)c1cc(N/N=C/c2ccc(N3CCOCC3)s2)ccc1Cl	/	/	-6	45*	-2	-22
CCOc1ncc(NC(=O)c2ccccn2)c(OCC)n1	-11	/	/	/	/	/
CC1CCC(=NNc2ccc(C(F)(F)F)cc2[N+](=O)[O-])CC1 (centres undefined)	73*	-1	7	0	-5	-16
O=C1NC(=O)N(Cc2ccc(F)cc2)C(=O)/C1=C\c1ccc([N+](=O)[O-])s1	24	1	-97	28*	-8	-20
COc1cccc(NC(=O)CSc2ccc3ccccc3n2)c1	-1	/	/	/	/	/
COc1cccc(NC(=O)c2oc3ccccc3c2NC(=O)C2CC2)c1	14	5	-8	0	0	12
Cc1ccc(C(c2ccc(C)o2)c2cccc([N+](=O)[O-])c2O)o1	45*	1	9	0	-7	-21
O=C(Cn1cnc2ccccc21)NC[C@H]1CCCN1c1ccccc1	23	/	/	/	/	/
O=S1(=O)N=C(NN=Cc2ccccn2)c2ccccc21	82*	/	/	/	/	/
COCCNC(=S)NNC(=O)c1ccccn1	156*	/	/	/	/	/
SMILES	SSB-PriA inh	Mtb UGM inh	Rv3671c protease	FadD28 binding	PrPC TRFRET	PrP 5UTR inh
Cc1ccc(CNC(=O)c2ccc(S(=O)(=O)N3CCCCC3)cc2)cc1	-12	/	/	0	17	-15
CN(C)S(=O)(=O)c1ccc(C(=O)NNC(=O)c2ccc3c(c2)CCCC3)cc1	1	/	/	/	/	/
O=C(O)CC/C(=C\c1ccc(N2CCCC2)c([N+](=O)[O-])c1)c1nc2ccccc2s1	14	0	3	?	-13	-29
Cn1cc(C(c2ccccn2)c2cn(C)c3ccccc23)c2ccccc21	50*	-1	6	2	11	-13
CON=Cc1ccc(N2CCCC2)c([N+](=O)[O-])c1	39*	/	/	/	/	/
CCn1c(SC/C=C\c2ccccc2)nnc1-c1cccs1	-1	/	/	/	/	/
COc1cc(C=NNC(=O)CC#N)ccc1OC/C=C/c1ccccc1	68*	/	/	/	/	/
CCCN1CCCc2cc(CCNS(=O)(=O)CCC)ccc21	112*	/	/	/	/	/
NNc1nc(-c2ccccc2)cc(-c2ccccc2)n1	1	0	-18	-3	9	-12
COc1ccc(Nc2cc(C)nc3c(C)ccc([N+](=O)[O-])c23)cc1	112*	/	/	/	/	/
CN(C)CCN(C(=O)c1ccccc1[N+](=O)[O-])c1nc2ccc(Br)cc2s1	47*	/	/	/	/	/
